Structures are written as SMILES. Activity calls are given as the source filed them. Unless noted, the rule behind the calls is not given here.

Assay [1] has as its system Wnt5a (protein binding on small-molecule microarray). Nature of the assay: Wnt5a binders on small-molecule microarray, primary screen, biophysical, 635/667 nm fluorescence (AID 1142).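 Note: fluorescence read at 667 nm with signal to noise per printed feature.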 The note with it: 635 nm fluorescence, higher = more signal.
Assay [2] is described as follows: cell viability in Huh7 cells, primary screen, cytotoxicity control for HCV replication inhibitor project, CellTiter-Glo luminescence, basal, 48 h (AID 1143).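 Note: Huh7 hepatoma cells carrying a hepatitis C replication reporter with no stimulus; test concentration not given here.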 The note with it: Huh7 HCV replicon, higher = more signal, called active from +8 up or from −8 down.
Assay [3] is described as follows: P. aeruginosa biofilm formation inhibitors, primary screen, PAO1 strain, BacTiter-Glo luminescence, LB-PBS (AID 1144). The note with it: 12 h, higher = more signal.
A short description of assay [4]: CREB reporter modulators without forskolin, primary screen, cell-based, PC12, CRE-LacZ reporter, unstimulated (AID 1145). The note with it: no forskolin, luminescence, 4.5 h, higher = more signal, called active from +8 up or from −8 down.
The nature of assay [5]: CREB reporter modulators under forskolin, primary screen, cell-based, PC12, CRE-LacZ reporter, forskolin-stimulated (AID 1146).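 Note: PC12 cells with 6xCRE LacZ reporter stimulated by forskolin 10 µM; beta-galactosidase reporter signal reflecting CREB driven transcription.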 Particulars: luminescence, 4.5 h, higher = more signal, called active from +8 up or from −8 down.
In assay [6] the target is Streptavidin (Streptomyces avidinii) (UniProt P22629). In words: streptavidin binders on small-molecule microarray, primary screen, artefact control for SMM compound annotation, biophysical, 635/667 nm fluorescence (AID 1147).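 Note: signal reflects streptavidin binding to arrayed compounds as a control protein.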 Particulars: streptavidin binding, higher = more signal.
A short description of assay [7]: small-molecule binders of probe aInhba, primary screen, biochemical, small-molecule microarray, 635/667 nm fluorescence (AID 1148).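 Note: score merges 667nm spot fluorescence with signal-to-noise for antibody binding to printed compounds.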 Particulars: higher = more signal.
Assay [8] has as its target Torsin-1A (Homo sapiens) (UniProt O14656). Nature of the assay: torsin A binders from cell lysate, primary screen, small-molecule microarray, wild-type, 635/667 nm (AID 1149). The note with it: COS7 hTOR1A-WT lysate, 635 nm fluorescence, higher = more signal.
The target is the same in assay [9]. Nature of the assay: small-molecule binders of mutant TOR1A in lysate, primary screen, cell lysate, small-molecule microarray, COS7 lysate, 635/667 nm fluorescence (AID 1150).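 Note: score pools 667 nm emission and signal to noise measuring lysate protein binding.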 The note with it: COS7 hTOR1A mutant lysate, 635 nm fluorescence, higher = more signal.
Assay [10] deals with Sonic hedgehog protein (Shh). In words: small-molecule binders of Shh protein, primary screen, biochemical, small-molecule microarray, 635/667 nm fluorescence (AID 1151).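 Note: Shh protein binding to compounds spotted on small-molecule microarray slides; score combines spot fluorescence intensity with signal-to-noise across triplicate slides.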 The note with it: small-molecule microarray binding, 635 nm fluorescence; higher = more signal.
Assay [11] is described as follows: E. coli DRC41 culture turbidity changes, primary screen, E. coli filamentation inducer project, strain DRC41, OD650, 48 h (AID 1152).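 Note: E. coli MC1000 strain DRC41 lacking acrAB efflux pump and sulA.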 The note with it: E. coli DRC41 (acrAB sulA), higher = more signal, called active from +8 up or from −8 down.
A short description of assay [12]: small-molecule binders of probe aLefty1, primary screen, biochemical, small-molecule microarray, 635/667 nm fluorescence (AID 1153).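 Note: score merges spot fluorescence with signal-to-noise ratio from the scanned slide images.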 The note with it: higher = more signal.
Assay [13] is described as follows: PSAC antagonists in infected red cells, primary screen, cell-based, P. falciparum Indochina, OD700, 1 h (AID 1154). The note with it: P. falciparum Indochina infected RBC osmotic lysis, higher = more signal, called active from +8 up or from −8 down.
Assay [14] can be described thus: PSAC antagonists in infected red cells, primary screen, cell-based, P. falciparum Indochina, OD700, 2 h (AID 1155).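 Note: lysis reports solute entry through the parasite surface anion channel PSAC; channel blockers reduce lysis of infected cells.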 Particulars: P. falciparum Indochina infected erythrocytes, osmotic lysis OD700; higher = more signal, called active from +8 up or from −8 down.
A short description of assay [15]: osmotic lysis modulators in infected erythrocytes, primary screen, PSAC antagonist project, cell-based, P. falciparum Indochina, OD700, 3 h (AID 1156). Particulars: higher = more signal, called active from +8 up or from −8 down.
Assay [16] in a line: PSAC antagonists in infected red cells, primary screen, cell-based, P. falciparum Indochina, OD700, 18 h (AID 1157). Particulars: P. falciparum Indochina infected erythrocytes, osmotic lysis OD700, 18 h; higher = more signal, called active from +8 up or from −8 down.
Assay [17] is described as follows: modulators of S6 phosphorylation in cells, primary screen, cell-based, A549, cytoblot, luminescence, serum-stimulated (AID 1158).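 Note: serum-stimulated A549 lung adenocarcinoma cells; signal is phosphorylated S6 detected by cytoblot immunostaining with HRP secondary.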 The note with it: A549 phospho-S6 cytoblot, 5 h, higher = more signal.
Assay [18] concerns the target NADPH oxidase 2 (Homo sapiens) (UniProt P04839). Nature of the assay: NOX2-dependent H2O2 signal modulators, primary screen, NOX inhibitor project, cell-based, HEK293-NOX2, PMA-stimulated, Amplex Red fluorescence (AID 1159). Note: test concentration not given here. The note with it: 45 min, higher = more signal, called active from +8 up or from −8 down.
The target of assay [19] is NADPH oxidase 4 (Homo sapiens) (UniProt Q9NPH5). Nature of the assay: NOX4-dependent H2O2 signal modulators, primary screen, NOX inhibitor project, cell-based, HEK293-NOX4, tetracycline-induced, Amplex Red fluorescence (AID 1160). Particulars: 45 min, higher = more signal, called active from +8 up or from −8 down.
Assay [20] deals with NADPH oxidase 5 (Homo sapiens) (UniProt Q96PH1). In words: NOX5-dependent H2O2 signal modulators, primary screen, NOX inhibitor project, cell-based, HEK293-NOX5, Amplex Red fluorescence (AID 1161). The note with it: HEK293-NOX5, ionomycin, 45 min, higher = more signal.
Chain of NADPH oxidase 5 (Homo sapiens) (Q96PH1 whole entry, looked up): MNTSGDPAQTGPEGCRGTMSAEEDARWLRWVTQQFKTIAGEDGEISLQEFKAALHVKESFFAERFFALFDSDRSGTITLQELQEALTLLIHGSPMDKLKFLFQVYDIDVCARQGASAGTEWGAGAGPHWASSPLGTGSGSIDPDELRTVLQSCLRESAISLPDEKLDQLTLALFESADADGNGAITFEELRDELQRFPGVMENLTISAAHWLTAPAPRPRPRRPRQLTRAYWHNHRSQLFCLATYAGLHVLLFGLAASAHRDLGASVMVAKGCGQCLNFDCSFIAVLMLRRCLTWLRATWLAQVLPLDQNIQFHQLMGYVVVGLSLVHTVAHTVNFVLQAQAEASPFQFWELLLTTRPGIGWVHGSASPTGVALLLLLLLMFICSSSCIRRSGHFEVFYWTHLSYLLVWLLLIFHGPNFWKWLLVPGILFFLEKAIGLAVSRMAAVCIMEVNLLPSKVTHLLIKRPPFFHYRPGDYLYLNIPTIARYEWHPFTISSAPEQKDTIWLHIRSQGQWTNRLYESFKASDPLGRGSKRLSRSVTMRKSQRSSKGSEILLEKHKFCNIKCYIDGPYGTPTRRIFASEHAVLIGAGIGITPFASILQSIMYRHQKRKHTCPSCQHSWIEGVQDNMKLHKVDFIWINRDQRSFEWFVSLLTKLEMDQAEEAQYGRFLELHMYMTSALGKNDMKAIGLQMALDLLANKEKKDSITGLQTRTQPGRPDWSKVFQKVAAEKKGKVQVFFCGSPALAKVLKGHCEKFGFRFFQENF

Chain of NADPH oxidase 2 (Homo sapiens) (P04839 whole entry, looked up): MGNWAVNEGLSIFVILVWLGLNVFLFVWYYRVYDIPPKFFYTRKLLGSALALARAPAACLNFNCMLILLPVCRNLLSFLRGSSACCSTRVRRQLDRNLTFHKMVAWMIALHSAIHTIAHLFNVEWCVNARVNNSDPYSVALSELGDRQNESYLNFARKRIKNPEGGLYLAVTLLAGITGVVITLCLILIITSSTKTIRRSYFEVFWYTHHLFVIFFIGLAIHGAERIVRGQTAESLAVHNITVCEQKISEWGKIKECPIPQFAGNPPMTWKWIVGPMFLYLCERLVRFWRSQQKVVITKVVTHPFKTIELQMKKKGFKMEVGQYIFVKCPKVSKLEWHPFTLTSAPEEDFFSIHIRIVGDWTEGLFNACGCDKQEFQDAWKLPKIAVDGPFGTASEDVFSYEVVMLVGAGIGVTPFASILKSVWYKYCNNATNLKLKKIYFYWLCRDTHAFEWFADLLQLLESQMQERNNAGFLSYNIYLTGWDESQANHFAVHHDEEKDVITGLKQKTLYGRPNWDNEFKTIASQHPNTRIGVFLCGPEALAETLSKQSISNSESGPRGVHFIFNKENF
Chain of Streptavidin (Streptomyces avidinii) (P22629 whole entry, looked up): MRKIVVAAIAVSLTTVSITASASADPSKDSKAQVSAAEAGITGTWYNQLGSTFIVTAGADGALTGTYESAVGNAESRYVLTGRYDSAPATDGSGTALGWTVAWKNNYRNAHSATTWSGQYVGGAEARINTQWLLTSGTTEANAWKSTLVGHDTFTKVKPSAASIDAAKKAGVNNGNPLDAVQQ
Chain of Torsin-1A (Homo sapiens) (O14656 whole entry, looked up): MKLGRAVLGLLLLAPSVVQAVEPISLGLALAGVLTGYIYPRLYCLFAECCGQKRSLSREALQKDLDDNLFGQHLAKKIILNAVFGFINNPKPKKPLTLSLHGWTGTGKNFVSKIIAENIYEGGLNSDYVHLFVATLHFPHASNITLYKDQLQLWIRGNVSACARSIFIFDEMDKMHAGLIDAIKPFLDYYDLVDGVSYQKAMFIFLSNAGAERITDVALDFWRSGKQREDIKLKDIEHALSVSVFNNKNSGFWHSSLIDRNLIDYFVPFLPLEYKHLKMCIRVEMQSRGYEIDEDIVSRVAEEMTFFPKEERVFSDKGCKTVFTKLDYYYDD
Chain of NADPH oxidase 4 (Homo sapiens) (Q9NPH5 whole entry, looked up): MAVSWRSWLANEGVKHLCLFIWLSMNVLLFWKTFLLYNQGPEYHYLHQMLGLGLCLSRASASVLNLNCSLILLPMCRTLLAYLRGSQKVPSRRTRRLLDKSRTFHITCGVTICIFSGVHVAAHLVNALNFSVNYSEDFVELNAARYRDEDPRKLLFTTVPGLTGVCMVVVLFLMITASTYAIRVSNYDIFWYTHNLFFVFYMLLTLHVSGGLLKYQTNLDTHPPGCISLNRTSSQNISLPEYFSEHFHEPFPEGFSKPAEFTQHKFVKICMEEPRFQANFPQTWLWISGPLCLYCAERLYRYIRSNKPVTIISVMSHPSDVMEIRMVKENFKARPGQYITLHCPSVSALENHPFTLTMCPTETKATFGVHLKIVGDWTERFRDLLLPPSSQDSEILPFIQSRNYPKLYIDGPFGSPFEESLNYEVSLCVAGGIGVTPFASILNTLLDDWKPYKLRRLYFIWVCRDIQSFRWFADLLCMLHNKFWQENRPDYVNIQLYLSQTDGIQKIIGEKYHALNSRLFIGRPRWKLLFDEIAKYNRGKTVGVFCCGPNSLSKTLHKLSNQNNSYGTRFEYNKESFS

With `CCN1C(=O)[C@H]2[C@H]3[C@H](O)[C@H](O)CC(=NOCC(C)C)[C@H]3CC[C@H]2C1=O`, the composite z-score in assay [1] is -0.0772; in [6], 0.342; in [7], -0.0774; in the assay with Torsin-1A (Homo sapiens) [8] it was -0.284; in the assay with Torsin-1A (Homo sapiens) [9] it was 0.303; in assay [10], 0.599. For the same compound, the composite z-score in assay [12] is -0.0658. For the same compound, the z-score is 0.306 (inactive) in [2]; 0.138 (inactive) in assay [3]; -0.202 (inactive) in [4]; 0.13 (inactive) in [5]; 0.552 (inactive) in assay [11]; -0.135 (inactive) in assay [13]. Moreover, the z-score in assay [14] is -0.0288 (inactive); in [15] it was -0.369 (inactive); in assay [16] it was -0.433 (inactive); in assay [17] it was -0.812; in [18], -5.92 (inactive); in assay [19], 0.358 (inactive). For the same compound, the z-score in [20] is -0.231.
Turning to `CCOC(=O)CCN1C(=O)[C@H]2[C@H]3[C@H](O)[C@H](O)CC(=NNC(=O)OCc4ccccc4)[C@H]3CC[C@H]2C1=O`, the composite z-score in assay [1] is 0.126; in [6], -0.362; in assay [7] it was -0.0781; with Torsin-1A (Homo sapiens) [8] it was 1.95; in the assay with Torsin-1A (Homo sapiens) [9], 2.44; in [10], 0.968. For the same compound, the composite z-score in assay [12] is -0.0162. Further, the z-score in assay [2] was -1.31 (inactive); in [3], -0.326 (inactive); in [4] it was 1.07 (inactive); in assay [5], -0.253 (inactive); in [11], -0.351 (inactive); in [13], 0.992 (inactive). In addition, the z-score in assay [14] was 0.0095 (inactive); in assay [15], 0.0794 (inactive); in assay [16], 0.0606 (inactive); in [17], -0.707; in assay [18], 1.28 (inactive); in assay [19], 0.327 (inactive). This compound also had a z-score in assay [20] of 0.595.
On to `CC[C@@H](c1ccccc1)n1c(=O)n2n(c1=O)[C@H]1[C@H](O)[C@@H]3O[C@@H]3C(=NOCc3ccccc3)[C@H]1CC2`, for which the composite z-score in assay [1] was 0.0576; in assay [6] it was 0.347; in [7], -0.0131; with Torsin-1A (Homo sapiens) [8], 0.106; with Torsin-1A (Homo sapiens) [9], 0.223; in [10] it was 1.05. In assay [12], this compound displayed a composite z-score of 0.0004. Moreover, the z-score is -3.91 (inactive) in assay [2]; 0.479 (inactive) in [3]; 0.248 (inactive) in [4]; 0.706 (inactive) in [5]; -1.08 (inactive) in assay [11]; 2.18 (inactive) in assay [13]. For the same compound, the z-score is 0.0656 (inactive) in [14]; 1.1 (inactive) in assay [15]; 0.454 (inactive) in assay [16]; 0.3 in assay [17]; 1.55 (inactive) in assay [18]; -0.989 (inactive) in assay [19]. In addition, the z-score in assay [20] was found to be 1.21.
Regarding `CCOC(=O)[C@H](Cc1ccccc1)NC(=O)CCC1CC(OC(=O)NCc2ccc3c(c2)OCO3)CC2(CCCC(COC(=O)NCCCN3CCCC3=O)O2)O1` (stereo not given in full), the composite z-score in assay [1] was 0.0512; in assay [6], 0.669; in assay [7], -0.0736; in the assay with Torsin-1A (Homo sapiens) [8], 0.408; with Torsin-1A (Homo sapiens) [9], 0.078; in assay [10], 1.53. Besides, the composite z-score in assay [12] was -0.572. In addition, the z-score is -1.98 (inactive) in assay [2]; 0.14 (inactive) in assay [3]; 1.01 (inactive) in [4]; -0.257 (inactive) in assay [5]; 0.169 (inactive) in assay [11]; -0.709 (inactive) in assay [13]. For the same compound, the z-score in assay [14] was 0.274 (inactive); in [15] it was 0.218 (inactive); in assay [16] it was 0.151 (inactive); in assay [17] it was 0.125; in assay [18], 0.996 (inactive); in [19], 0.689 (inactive). This compound yielded a z-score in assay [20] of -0.044.

Values taken from PubChem BioAssay.
